In PubChem BioAssay AID1986 (Sanford-Burnham Center for Chemical Genomics, 2009) one finds inhibition data, which are given here for 31 compounds.

In all, about 290,000 compounds went through this assay and about 890 (0.31%) were called active. No stated cut-off is given here; in the data, active means inhibition mostly above about 52% (no sharp cut-off); inactive means mostly below about 76%. The entries come from a sample that favours actives as a whole.

The nature of the assay: cell-free HIV fusion peptide-binding blockers – biochemical, uHTS, fluorescence dequenching, primary screen (AID 1986). The note with it: 30 min, stronger effect = higher value.
Where [1] appears, read: measured here: repeat confirmation average inhibition, at 18.6 µM.

As for `S=c1[nH]nc(C2CCCCC2)o1`, the inhibition (usually the drop in the measured response relative to a control, in per cent) (at 20 µM) is 0.3% (inactive).
Same read-out and setting: next, `Cc1cc(C)c(C)c(S(=O)(=O)N2CCNCC2)c1C`: 0.3% (inactive); `CCn1cc(/C=C/c2cc[n+](C)cc2)c2ccccc21`: 182% (inactive).
Still for that read-out and setting: next, `N#C/C(=C\c1ccc(-c2ccc(C(=O)O)cc2)o1)C(=O)NCC1CCCO1` (stereo not drawn): 11.9% (inactive); `CC(=O)Nc1ccc(S(=O)(=O)/N=C2/NC(=O)/C(=C\c3ccco3)S2)cc1`: 41.2% (inactive); `Cc1nnc(SCC(=O)N2CCN(c3ccccc3)CC2)n(N)c1=O`: 0.4% (inactive).
Same read-out and setting: for `Cc1ccc(C2C3CN(C(C)C)CC=C3C(C#N)=C(N)C2(C#N)C#N)cc1` (stereo not drawn) the value was 87.6% (active); for `O=c1oc2c(O)c(O)cc3c(=O)oc4c(O)c(O)cc1c4c23`, 54.2% (active); for `O=C(O)c1cccc(Cn2c(Cl)c(/C=N/NC(=O)c3ccccc3Cl)sc2=O)c1`, 6.2% (inactive).
For the compound `Clc1ccccc1OCCn1nnc2ccccc21`, for the setting “at 20 µM”, the inhibition was -2% (inactive).
On to `O=C(c1cc(S(=O)(=O)N2CCCCC2)ccc1Cl)N1CCOCC1`, for which the inhibition (at 20 µM) was 0.1% (inactive).
Still for that read-out and setting: next, `Cc1ccc(CN(C(=O)c2ccccc2[N+](=O)[O-])C2CCS(=O)(=O)C2)o1` (stereo not drawn): 0.4% (inactive); `COc1ccc(C)cc1S(=O)(=O)N1CCN(c2ccccc2)CC1`: -0.9% (inactive); `COc1ccc(C(=O)Nc2ccnn2C2CCN(C(=O)c3cnsn3)CC2)cc1`: -1.2% (inactive).
For `O=c1/c(=C/c2ccc(O)c([N+](=O)[O-])c2)sc2nc3ccccc3n12`, for the setting “at 20 µM”, the inhibition was 50.3% (active).
On the same count and under the same terms, for `N=C1/C(=C\c2coc3ccccc3c2=O)C(=O)N=C2SC=CN12` the value was 146% (inactive); for `Cc1cc(C)c(NC(=O)CSc2nc3ncc(Cl)cc3[nH]2)c(C)c1`, 2.2% (inactive); for `CC(=O)NS(=O)(=O)c1ccc(N=c2ssc3c2-c2cc(C)ccc2NC3(C)C)cc1`, 46.9% (inactive).
The same measure, in the same setting: next, `CCN(CC)c1ccc(/C=C(\C#N)c2nc(-c3cccs3)c(NC(C)=O)s2)cc1`: 122% (active); `O=C(O)c1ccccc1-c1ccc(/C=C2\SC(=O)N(c3ccccc3)C2=O)o1`: 11% (inactive).
With `CCOc1ccc(C(C)NC(=O)c2cccnc2OCC)cc1OCC` (stereo not drawn), under “at 20 µM”, the inhibition was -0.2% (inactive).
On the same count and under the same terms, for `COC(=O)c1cc2ccccc2c(-c2c(OC)c(C(=O)OC)cc3ccccc23)c1OC` the value was -0.9% (inactive).
Turning to `Cc1ccc(N=Cc2cc(Cc3ccccc3Cl)cc([N+](=O)[O-])c2O)c(O)c1`, the inhibition reads like this: (at 20 µM) 64% (active); under setting [1], 57.3%.
As for `O=C(Nc1ccc(F)cc1F)C1CCN(C(=O)c2ccc(Br)cc2)CC1`, for the setting “at 20 µM”, the inhibition is 1.2% (inactive).
On the same count and under the same terms, next, `CCN1CCN(Cc2c(O)ccc3c2O/C(=C\C=C\c2ccccc2)C3=O)CC1`: 53.7% (active).
For the compound `COc1ccccc1N=Nc1c(O)[nH]c2ccc(Br)cc12`, the inhibition by setting is: (at 20 µM) 74.7% (active); under setting [1], 70.2%.
For `Cc1cccc(C)c1NC(=O)CN(C)C(=O)c1ccccc1C(=O)N(C)Cc1ccccc1`, the inhibition (at 20 µM) is -1.3% (inactive).
Still for that read-out and setting: for `COc1ccccc1C(NC(C)=O)c1cc(Cl)c2cccnc2c1O` (stereo not drawn) the value was -2.4% (inactive); for `O=C(Nc1ccc(Cl)cc1)Nc1ccc2c(c1)OCO2`, -0.2% (inactive); for `c1ccc(Oc2ccc(-n3cnnn3)cc2)cc1`, -0.6% (inactive).
For the compound `COc1cc(/C=C(/C#N)c2nc3ccccc3[nH]2)ccc1OC(=O)c1ccco1`, the inhibition (at 20 µM) is 0.5% (inactive).
